This is a sample that favours compounds with a hit; in the whole collection about 0.59% have one here.
Vif-APOBEC3G blk = qHTS for Inhibitors of Vif-A3G Interactions: qHTS. DNA dC->dU-editing enzyme APOBEC-3G (Homo sapiens), Q9HC16. HeLa A3G-eYFP + Vif (tagged APOBEC3G with the HIV-1 protein that degrades it), YFP fluorescence, overnight. Potency, µM (series often up to 46.1 µM), without a hit: at the top dose activity, negative = active, actives largely listed as inhibitors. 0.076% of 410,000 active. AID 602310, 2012; also: potency is read from the fitted curve at half-maximal effect; % is scaled to controls: 0 for no effect and ±100 for the full control effect; nearly all actives have a fitted effect of over 60% in size
Target sequence (Q9HC16 whole entry, looked up): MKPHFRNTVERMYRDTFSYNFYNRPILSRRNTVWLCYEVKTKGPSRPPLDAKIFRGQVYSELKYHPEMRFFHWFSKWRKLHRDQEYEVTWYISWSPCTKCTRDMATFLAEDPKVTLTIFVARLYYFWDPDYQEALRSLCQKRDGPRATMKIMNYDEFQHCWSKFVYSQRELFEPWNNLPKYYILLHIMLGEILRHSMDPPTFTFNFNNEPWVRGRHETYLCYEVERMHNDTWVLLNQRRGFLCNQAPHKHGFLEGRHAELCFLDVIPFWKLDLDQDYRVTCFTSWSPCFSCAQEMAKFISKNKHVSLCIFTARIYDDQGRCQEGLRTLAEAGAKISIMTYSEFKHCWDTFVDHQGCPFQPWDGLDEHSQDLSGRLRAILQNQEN
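HeLa cells stably expressing Vif and C-terminally eYFP-tagged A3G, seeded overnight at 37 deg C, then exposed to compound by pintool overnight at 37 deg C. Rise in yellow fluorescence (Ex 488/Em 500-530, Acumen) marks blocked Vif-driven A3G degradation.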
PTHR1 agonist = qHTS for PTHR1 Agonists: Primary Screen; 0.075% of 410,000 active; Parathyroid hormone/parathyroid hormone-related peptide receptor (Homo sapiens), Q03431; HEK293 GP2 PTHR1 cells, GloSensor cAMP luminescence, 1 h; Potency, µM (highest dose often 115 µM), without a hit: top-dose activation, actives largely listed as activators; also: potency is read from the fitted curve at half-maximal effect; nearly all actives have a fitted effect of over 55% in size
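HEK-293-derived GP2 cells expressing PTHR1 and a GloSensor cAMP reporter, 3,000/well, plated overnight, given luciferin plus IBMX (each 0.5 mM as added) for 1 h at 37 °C, then compound for 1 h at 37 °C. Luminescence was read after 15 min at room temperature.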
Vif-APOBEC3F blk = qHTS for Inhibitors of Vif-A3F Interactions: qHTS; HeLa A3F-eYFP + Vif (tagged APOBEC3F with the HIV-1 protein that degrades it), YFP fluorescence increase; AID 602313, 2012; 0.2% of 390,000 active; Potency, µM (doses to about 46.1 µM), inactives show top-dose activity, negative = active; also: potency is read from the fitted curve at half-maximal effect; % of control where 0% means no effect; nearly all actives have a fitted effect of over 65% in size
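HeLa cells stably expressing Vif plus C-terminally eYFP-tagged A3F were seeded, incubated overnight at 37 deg C, dosed with compound, incubated overnight again at 37 deg C. Yellow fluorescence (Ex 488/Em 500-530) reported blocked Vif-mediated A3F-eYFP degradation.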
mIDH1 inhibitor = qHTS for Inhibitors of mutant isocitrate dehydrogenase 1 (IDH1): qHTS; IDH1-R132H enzyme, NADPH consumption, diaphorase/resazurin fluorescence; 0.093% of 390,000 active; AID 602179, 2012; Potency, µM (highest dose often 76.6 µM), for the others: at the top dose activity change, negative = inhibition, most hits filed as inhibitors; Isocitrate dehydrogenase [NADP] cytoplasmic (Homo sapiens), O75874; also: potency is read from the fitted curve at half-maximal effect; % is scaled to controls: 0 for no effect and ±100 for the full control effect; nearly all actives have a fitted effect of over 65% in size
Target sequence (O75874 whole entry R132H, stated change not applied): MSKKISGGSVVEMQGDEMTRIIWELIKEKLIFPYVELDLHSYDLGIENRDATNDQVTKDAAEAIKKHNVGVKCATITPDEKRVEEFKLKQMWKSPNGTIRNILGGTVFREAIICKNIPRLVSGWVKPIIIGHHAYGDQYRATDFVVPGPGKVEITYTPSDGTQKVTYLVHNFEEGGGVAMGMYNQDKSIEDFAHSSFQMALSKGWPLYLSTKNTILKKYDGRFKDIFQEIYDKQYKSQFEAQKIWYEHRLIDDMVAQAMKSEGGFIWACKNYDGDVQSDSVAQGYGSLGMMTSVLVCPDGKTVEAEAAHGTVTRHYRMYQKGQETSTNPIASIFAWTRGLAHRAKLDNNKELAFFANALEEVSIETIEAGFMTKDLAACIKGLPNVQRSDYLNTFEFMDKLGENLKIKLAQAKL
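IDH1-R132H (0.5 ug/mL dispensed) in pH 7.5 Tris buffer was preincubated 30 min with compound, then given a substrate mix of 0.016 mM NADPH and 2 mM alpha-KG for 80 min at room temperature; remaining NADPH was read by diaphorase/resazurin fluorescence.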
PINK1 expr mod = A Quantitative High throughput Screen to Identify Chemical Modulators of PINK1 Expression; PINK1 immunofluorescence, high-content cytometry, 24 h; Potency, µM (top dose mostly 76.6 µM), inactives show at the highest dose activation (PINK1 increase), usual class: activators; 0.2% of 410,000 active; active = well fitted activation curve with a large enough effect; inconclusive = small, poorly fitted or top-dose-only effect; cell line not stated here; also: potency is read from the fitted curve at half-maximal effect; % of control where 0% means no effect; nearly all actives have a fitted effect of over 65% in size
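Fluorescence from anti-PINK1 antibody, together with nuclear and cell stains, was scanned on a laser-scanning cytometer. Before staining, stable-line cells were incubated 24 hours with compounds at 5 concentrations; primary antibody 12 h at 10 degrees C.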
LDHA block = qHTS assay for inhibitors of human lactate dehydrogenase | AID 1347041, 2019 | L-lactate dehydrogenase A chain (Homo sapiens), P00338 | activity change, % (values are at about 110 or 230 µM) | 0.15% of 480,000 active | purified LDHA, NADH/diaphorase-resazurin fluorescence; hits give low values; in the data active = activity change below about -30%; inconclusive = mostly about -25% to -30%;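 also: plate controls were DMSO wells for no effect and wells without enzyme for full effect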
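Resorufin fluorescence (ex540/em590), read at 0 and 20 min after diaphorase/resazurin addition, reports the NADH left after a 5 min room-temperature reaction of 2 nM human LDH5 with 0.06 mM NADH and 0.2 mM pyruvate.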
* = called active by the depositor; i = inactive; ? = inconclusive; / = not tested or not shown; ! = not active in a repeat; [ ] = dose if it differs, or a comment. Unless noted, calls follow the shape of the dose curve; as a rule, active = well fitted curve in the direction sought with a large enough effect; inconclusive = small, poorly fitted or top-dose-only effect, or another doubt; inactive = no such curve, though single readings can be large; an effect the other way counts as inactive or inconclusive.

SMILES | Vif-APOBEC3G blk | PTHR1 agonist | Vif-APOBEC3F blk | mIDH1 inhibitor | PINK1 expr mod | LDHA block
COc1cccc(C(=O)Nc2c(C(=O)Nc3ccc(F)cc3)oc3ccccc23)c1OC | -6% | i | -7% | -4% | 0% | 4
Cc1ccc2c(CSc3nnc(NC4CCCCC4)s3)cc(=O)oc2c1 | / | / | / | / | / | 2
Cc1nc(NC(=O)c2cc(F)ccc2Br)sc1C | / | / | / | / | / | 9
O=C1C=CC(=CN(O)c2ccccc2)C=C1 | / | / | / | / | / | 25
CCCCOc1nc2ccccc2nc1NS(=O)(=O)c1ccc(F)cc1 | -25% | -20% | 10µM* | 0% | 0% | -1
Cc1sc2ncnc(N(C)CCc3ccccn3)c2c1C | 0% | -7% | 1% | -1% | 3% | -32*
COc1cc(NC(=O)C(C)n2nc(-c3ccccc3)c3c(c2=O)CCCC3)cc(OC)c1 (stereo not drawn) | / | / | / | / | / | -32*
O=C(N=Nc1c(O)[nH]c2ccccc12)c1cc(-c2cccs2)[nH]n1 | 0% | -13% | 12% | 33% | 9% | -39*
CC(=O)c1ccc(Nc2nc3ccccc3nc2NS(=O)(=O)c2cccs2)cc1 | -6% | -46% | 15% | -11% | 40µM* | -2
Cc1cccc(C(=O)Oc2csc(=S)n2C(=O)c2cccc(C)c2)c1 | -1% | 20%[57.5 µM] | -24% | -9% | 0% | -33*
COc1ccc(/C=C2\CC/C(=C\c3ccc(OC)cc3OC)C2=O)c(OC)c1 | -23% | i | 8.9µM* | -7% | 10% | -2
CCOC(=O)c1c(-c2ccc(C)cc2)csc1NC(=O)c1cc(=O)c2cc(C)ccc2o1 | / | 4µM* | / | / | 0% | -7
COc1ccc(OC)c(NC(=O)Cc2c(C)c3ccc(O)c(C)c3oc2=O)c1 | / | / | / | / | / | 7
CCOc1cccc2cc(C(=O)NCc3cccnc3)c(=O)oc12 | 1% | -13%[57.5 µM] | -6% | 1% | 11µM* | -5
Cc1cc(=O)oc(C)c1C(=O)Nc1c(C)n(C)n(-c2ccccc2)c1=O | 0% | i | / | 6% | -2% | -3
COCCNC(=S)N(C)[C@H]1C[C@H]2c3cc(-c4ccccc4)ccc3CCN2C(=O)[C@H]1[C@H](C)O | 2% | -23% | -16% | -4% | 0% | -32*
Cn1cc(/C=C/c2cc[n+](C)cc2)c2cc(F)ccc21 | ? | -20% | ? | 5% | 11µM* | 7
CC(C)CC(=O)Nc1ccc(N2CCN(S(C)(=O)=O)CC2)cc1 | -3% | i | 4% | -9% | 3% | -6
COc1ccccc1NC(=O)c1oc2ccccc2c1NC(=O)c1cccc(OC)c1OC | 5.6µM* | i | -12% | 12% | 5% | 2
Cc1ccccc1CN(C)C(=O)CN1CCC(c2nc3ccccc3s2)CC1 | / | / | / | / | / | -1
COc1ccccc1NC(C)=[N+](C)CCNS(=O)(=O)c1ccc(Cl)cc1 | -1% | i | 1% | -3% | -1% | -74*
COc1cc(C2C3=C(CCCC3=O)OC3=C2C(=O)CCC3)ccc1OCc1ccc(C(=O)O)cc1 | / | / | / | / | / | 3
CC(C)Oc1ccc(/C(O)=C2\C(=O)C(=O)N(c3nccs3)C2c2ccc(C(C)C)cc2)cc1 (stereo not drawn) | / | / | / | / | / | 7
Nc1c(C(=O)Nc2c(Cl)cccc2Cl)sc2nc(-c3cccnc3)ccc12 | / | / | / | / | / | 11
COc1ccc(N/C=C/C(=O)c2ccc(C(C)C)cc2)cc1Cl | / | / | / | / | / | 3
SMILES | Vif-APOBEC3G blk | PTHR1 agonist | Vif-APOBEC3F blk | mIDH1 inhibitor | PINK1 expr mod | LDHA block
COc1ccc(N2C(=O)c3ccccc3NC2c2ccc(OC)c(CSc3ccccn3)c2)cc1 (stereo not drawn) | -8% | -7%[57.5 µM] | 1% | -11% | 10µM* | -4
CCNc1ccc(S(=O)(=O)N(C)C)cc1[N+](=O)[O-] | -2% | -12% | -6% | -10% | 4% | -37*
CCn1c(=O)c2ccccc2n(Cc2cccc([N+](=O)[O-])c2)c1=O | 0% | -14% | -7% | -8% | 15% | -35*
COc1cc(/C=C2\SC(=S)N(NC(=O)c3ccc(O)c(OC)c3)C2=O)ccc1O | -19% | i | 10µM* | ? | 2% | -9
CCOc1cc(C2C3=C(CCCC3=O)OC3=C2C(=O)CCC3)cc(Br)c1OCC(=O)O | / | / | / | / | / | -33*
COc1ccccc1NC(=O)/C(C#N)=C/C=C/c1ccco1 | ? | -5%[57.5 µM] | ? | 6% | 2.8µM* | 19
O=C1c2ccccc2C(=O)c2c(/C=C/N3CCCCC3)ccnc21 | ? | i | 22µM* | 20% | 8% | 27
CC(=O)c1ccc(N2CCN(S(=O)(=O)c3cc4[nH]c(=O)c(=O)[nH]c4cc3C)CC2)cc1 | -2% | i | 4% | -5% | 10% | -30*!
O=c1ccc(-c2ccc(Cl)cc2)nn1CCNS(=O)(=O)c1ccc(C(F)(F)F)cc1 | / | / | / | / | / | 4
O=c1cc(N2CCCCC2)c(-c2ccccc2)nn1Cc1ccc(Cl)cc1 | -7% | -5%[57.5 µM] | 8% | -4% | 11% | -7
O=C1NC(c2ccc(O)cc2)Nc2ccccc21 (stereo not drawn) | ? | -10% | -4% | 7% | 3% | -2
Cc1nc(CN2CCN(C(=O)NCC(C)(C)N(C)C)CC2)cs1 | / | / | / | / | / | 5
c1ccc(Cn2sc(=Nc3ccccc3)nc2-c2ccccc2)cc1 | 1% | / | / | / | 0% | -6
Cc1nc(N2CCC(C)CC2)c2c(C)c(C(=O)Nc3ccc(C(F)(F)F)cc3)sc2n1 | 0% | -9% | -9% | 10% | 40µM* | -7
Cc1ccc2c(c1)C(C)CC(C)(C)N2C(=O)CN1CCN(C)CC1 (stereo not drawn) | 0% | i | 11% | 3% | -1% | -40*
O=C(Nc1ccc(Cl)cn1)c1cccc(S(=O)(=O)N2CCCCCC2)c1 | 20µM* | -32% | 0% | 3% | -1% | -4
O=C(NCc1ccc(F)cc1)C1CCN(S(=O)(=O)/C=C/c2ccccc2)CC1 | / | / | / | / | / | -23
O=C(NC1CCCCC1)c1cc2c(F)cccc2s1 | / | / | / | / | / | 0
C[n+]1c(-c2ccccc2)cc2c(=Cc3ccc([N+](=O)[O-])cc3)c3ccccc3n21 | -9% | i | 3% | 3% | 4.5µM* | 30
CCC1CCC(c2ccc(C(=O)CCN(C)C)cc2)CC1 (stereo not drawn) | / | / | / | / | / | 0
CN1C(=O)C(NC(=O)C(=O)NCc2ccncc2)c2ccccc21 (stereo not drawn) | / | / | / | / | / | 0
Cc1cc2cc(C#N)c(SCC(=O)Nc3nonc3C)nc2cc1C | ? | -48% | 10µM* | -7% | ? | -7
C(=C\c1ccnc2ccccc12)/c1ccnc2ccccc12 | -3% | / | / | / | / | /
